High-throughput results: PubChem BioAssay, National Center for Advancing Translational Sciences (NCATS)
This is a sample that favours compounds with a hit; in the whole collection about 3.7% have one here.
TCR act = Activators of T cell receptors: qHTS campaign; primary human leukocytes, anti-CD3, IL-2 HTRF, 48 h; Potency, µM (titrated, usually from 9.22 µM), inactives show at the highest dose activation of IL-2 secretion, most hits filed as activators; 330,000 tested, under 10 active; also: % of control where 0% means no effect
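TCR engagement came from a-CD3 beads alone, with compounds added to primary human leukocytes for 48 hr. Secreted IL-2 bridged europium cryptate- and d2-labelled anti-IL-2 antibodies, giving FRET emission at 665nm after 320nm excitation.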
VDR inh = Inhibitors of the vitamin D receptor (VDR): qHTS; VDR-SRC2-3 peptide fluorescence polarization, 2 h; Potency, µM, without a hit: max response, negative = inhibition, most hits filed as inhibitors; hit rate 0.93% among 400,000; AID 504847, 2011; also: potency is read from the fitted curve at half-maximal effect; % is scaled to controls: 0 for no effect and ±100 for the full control effect
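Two reagent solutions held at 4 deg C in the dark were dispensed, compounds pinned at 23 nl, and the mixture incubated 2 h at room temperature. Read-out: fluorescence polarization of VDR–SRC2-3 peptide binding.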
WRN inhibitor = qHTS for Inhibitors of WRN Helicase; hit rate 0.46% among 360,000; Potency, µM (highest dose often 114 µM), for the others: top-dose activity change, negative = inhibition, most hits filed as inhibitors; Bifunctional 3'-5' exonuclease/ATP-dependent helicase WRN (Homo sapiens), Q14191; WRN helicase unwinding, fluorescent forked duplex, kinetic; AID 651768, 2012; also: potency is read from the fitted curve at half-maximal effect; % is scaled to controls: 0 for no effect and ±100 for the full control effect; nearly all actives have a fitted effect of over 55% in size
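WRN at 20 nM final preincubated with compound 15 min at room temperature; reaction started with 100 nM fluorophore/quencher forked duplex oligonucleotide and 2 mM ATP final. Unwinding followed kinetically by red fluorescence (ex 525, em 598 nm).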
PLK1 PBD inh = qHTS for Inhibitors of PLK1-PDB (polo-like kinase 1 - polo-box domain): Primary Screen. Plk1 PBD binding of FITC phosphopeptide, fluorescence polarization. Potency, µM, for inactives: max response, negative = inhibition, most hits filed as inhibitors. hit rate 2.8% among 360,000. Serine/threonine-protein kinase PLK1 (Homo sapiens), P53350; also: potency is read from the fitted curve at half-maximal effect; series mostly up to about 57 µM; % is scaled to controls: 0 for no effect and ±100 for the full control effect; nearly all actives have a fitted effect of over 65% in size
PI5P4K alpha inh = qHTS for Inhibitors of phosphatidylinositol 5-phosphate 4-kinase (PI5P4K); Phosphatidylinositol 5-phosphate 4-kinase type-2 alpha (Homo sapiens), P48426; PI5P4Kalpha enzyme, ADP-Glo luminescence, 60 min; active compounds read low; max response, %; hit rate 1.2% among 330,000; active = max response of -50% or lower; inconclusive = between -30% and -50%; inactive = -30% or higher; also: value at the top dose of about 77 µM; % is scaled to controls: 0 for no effect and ±100 for the full control effect
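Quantitative HTS of the MLSMR library against PI5P4Kalpha with substrate. ATP added last at 5 microM final; room temperature, 60 minutes. Remaining ATP depleted, ADP converted and read as luminescence.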
FEN1 inh = qHTS Assay for the Inhibitors of Human Flap endonuclease 1 (FEN1); P39748; Recombinant FEN1 flap cleavage, fluorescence, 15 min; Potency, µM (titrated, usually from 114 µM), for inactives: at the highest dose activity change, negative = inhibition, most hits filed as inhibitors; hit rate 0.35% among 390,000; AID 588795, 2011; also: potency is read from the fitted curve at half-maximal effect; % is scaled to controls: 0 for no effect and ±100 for the full control effect; nearly all actives have a fitted effect of over 65% in size
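In this screen, 50 nM flap DNA substrate was added to 10 nM FEN1 pretreated with compound for 15 min at room temperature; cleavage was followed with reads at 0 and 15 min, and Hill fitting gave concentration–response parameters.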
Starred values were filed as active, the others as inactive; u = inconclusive; x = no result given; [ ] = dose if it differs, or a comment. Unless noted, calls follow the shape of the dose curve; as a rule, active = well fitted curve in the direction sought with a large enough effect; inconclusive = small, poorly fitted or top-dose-only effect, or another doubt; inactive = no such curve, though single readings can be large; an effect the other way counts as inactive or inconclusive.

SMILES	TCR act	VDR inh	WRN inhibitor	PLK1 PBD inh	PI5P4K alpha inh	FEN1 inh
CCc1sc(/C=C(/C#N)C(N)=S)cc1[N+](=O)[O-]	-12.2%	u	u	5.32µM*	-83.3*	-16.1%
Cc1cc2oc(C(=O)N(Cc3ccc(N(C)C)cc3)CC3CCCO3)c(C)c2cc1Cl (centres undefined)	x	8.7%	x	x	x	-0.2%
O=[N+]([O-])c1cc([N+](=O)[O-])c2c(=Nc3ccccc3)n(-c3ccccc3)n(O)c2c1	-3.4%	u	-29.3%	5.97µM*	u	2.9%
CCOc1ccc(CNC(=O)Nc2ccc3c(c2)N(C)C(=O)c2ccccc2S3)cc1	x	0.1%	x	x	x	3.0%
CCCCCCCCCCCCC/C=C/[C@@H](O)[C@H](CO)NC(=O)CCCCC	x	-6.6%	x	x	x	x
Cc1c(C(N)=O)c(-c2ccccc2)nn1-c1ccccc1	1.1%[46.1 µM]	-4.2%	-7.2%	6.4%	0.2	-2.0%
COC(=O)CSC1=C(C#N)C(c2ccc(Cl)cc2)C(C(=O)OC)C(=O)N1 (centres undefined)	3.9%	-19.1%	-1.0%	26.7µM*	2.4	-15.8%
CC(=O)c1ccc2c(c1)N(C)c1ccccc1S2	-4.0%[46.1 µM]	-3.5%	-4.0%	-15.5%	11.3	-14.4%
CCN(CC)c1ccc(NC(=O)c2ccccn2)cc1S(=O)(=O)Nc1ccccc1OC	-5.2%	79.4µM*	-22.5%	6.7µM*	u	3.3%
O=[N+]([O-])c1cccc(/C=N\N=C2c3ccccc3-c3ccccc32)c1O	-11.2%[46.1 µM]	-19.0%	-0.1%	u	-53.9*	-22.1%
CCOC(=O)CSC1=C(C#N)C(c2ccc(Cl)cc2)C(C(=O)OC)C(=O)N1 (centres undefined)	x	-8.1%	-11.2%	23.8µM*	x	-5.8%
C=C(C[C@]1(C(=O)OC)CC2(CC=C(C)C)C(=O)C(C(=O)CC(C)C)=C(O)C(CC=C(C)C)(C1)C2=O)C(=O)OC (some centres undefined)	x	-2.2%	x	x	x	x
CCCCn1nnnc1NCc1cccnc1	-3.0%	-26.4%	-25.4%	2.99µM*	u	7.9%
COc1cc([N+](=O)[O-])cc(/C=N/NC(=O)Cn2nc(C)cc2C)c1O	-4.7%	-6.8%	-9.5%	-2.7%	-11.2	14.2%
NC(=O)c1ncn([C@@H]2O[C@H](CNCc3ccc(OCC(=O)Nc4nccs4)cc3)[C@@H](O)[C@H]2O)n1	9.0%	-10.0%	-4.4%	-17.1%	-64.2*	-0.5%
Cc1ccc(Cn2c(-c3ccccc3)nc3ccccc32)cc1	x	5.4%	x	x	x	-1.4%
COc1ccc(C)cc1S(=O)(=O)Nc1cccc(-c2ccc(N3CCCCCC3)nn2)c1	-6.1%	u	-4.9%	16.8µM*	-18.7	-19.7%
CC1(C(=O)N2Cc3ccccc3C2)CCN1C(=O)Cc1ccccc1 (centres undefined)	x	x	-2.8%	-15.1%	4.7	x
Cc1cccc(OCC(=O)N/N=C/C=C/c2ccco2)c1	4.0%[46.1 µM]	u	-25.9%[57.1 µM]	-19.0%	-76.0*	-6.9%
COc1ccc(NC(=O)CCS(=O)(=O)c2nc(-c3ccc4c(c3)OCO4)cc(C(F)(F)F)n2)cc1OC	x	u	x	x	x	-11.5%
COc1cc(C(=O)OCC(=O)Nc2sccc2C(N)=O)cc(OC)c1OC	0.0%	0.2%	-7.8%	-0.2%	-0.5	-7.0%
NC(=O)OC[C@@H]1[C@H](NC(=O)/C(=N/OCC(=O)O)c2csc(N)n2)C(=O)N1S(=O)(=O)O	x	-7.4%	x	x	x	x
